Experimental data: ChEMBL document CHEMBL3433997, “St. Jude Leishmania screening dataset” (2016)

Assays:
Type in all cases: functional
[1] = target: Solute carrier family 2, facilitated glucose transporter member 1 (Homo sapiens) (UniProt P11166); assay: ST_JUDE_LEISH: Cytotoxicity at 2uM final concentration against transgenic Leishmania Mexicana promastigotes LmGLUT1 that are glucose transport deficient and complemented with the human glucose transporter GLUT1. Activity is measured by DNA content using SYBR green in vitro
Sequence of Solute carrier family 2, facilitated glucose transporter member 1 (Homo sapiens) (P11166 whole entry): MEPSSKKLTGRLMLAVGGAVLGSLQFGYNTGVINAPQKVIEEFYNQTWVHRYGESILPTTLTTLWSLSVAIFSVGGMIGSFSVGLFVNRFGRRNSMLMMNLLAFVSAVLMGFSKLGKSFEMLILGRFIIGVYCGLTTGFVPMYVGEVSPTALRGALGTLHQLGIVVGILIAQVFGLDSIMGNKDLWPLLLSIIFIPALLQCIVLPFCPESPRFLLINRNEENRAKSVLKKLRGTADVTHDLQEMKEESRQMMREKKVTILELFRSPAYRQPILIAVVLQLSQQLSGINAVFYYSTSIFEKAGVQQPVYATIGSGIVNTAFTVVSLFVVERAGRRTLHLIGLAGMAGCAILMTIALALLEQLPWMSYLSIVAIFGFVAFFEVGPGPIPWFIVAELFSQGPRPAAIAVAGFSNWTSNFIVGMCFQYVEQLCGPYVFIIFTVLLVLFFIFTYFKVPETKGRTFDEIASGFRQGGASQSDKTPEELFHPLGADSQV

[2] = target: Hexose transporter 1 (Plasmodium falciparum) (UniProt O97467); assay: ST_JUDE_LEISH: Cytotoxicity at 2uM final concentration against transgenic Leishmania Mexicana promastigotes LmPfHT that are glucose transport deficient and complemented with the Plasmodium falciparum hexose transporter. Activity is measured by DNA content using SYBR green in vitro
[3] = target: Glucose transporter (Leishmania mexicana) (UniProt O61059); assay: ST_JUDE_LEISH: Cytotoxicity at 2uM final concentration against transgenic Leishmania Mexicana promastigotes LmGT2 that are glucose transport deficient and complemented with the L. Mexicana glucose transporter 2. Activity is measured by DNA content using SYBR green in vitro

Compound | inhibition [1] [%] | inhibition [2] [%] | inhibition [3] [%]
Fc1ccc2[nH]c(-c3cccc(-c4cccc(CNCCc5ccncc5)c4)c3)nc2c1 | 11.1 | 10.6 | 12.9
COc1cc(C(=O)Nc2cccc(-c3cn4cccc(C)c4n3)c2)cc(OC)c1OC | 15.8 | 10.9 | 10.5
O=C(NCc1cccc(C(F)(F)F)c1)C(c1cc2ccccc2o1)N1CCN(C(c2ccccc2)c2ccccc2)CC1 (centres undefined) | 1.37 | 2.33 | 0.71
COc1ccc(NC(=O)[C@H](Cc2ccccc2)Nc2cc(C)nc(NCCc3ccccc3OC)n2)cc1 | -0.03 | -1.38 | -0.97
NCCCN(Cc1ccc(Cl)c(Cl)c1)C(=O)Nc1ccc(Cl)c(Cl)c1 | 14.3 | 9.33 | 10.1
O=C(NCCN1CCCCC1)c1ccc(CNC(=O)c2ccc(O)c(-c3cccc(C(F)(F)F)c3)c2)cc1 | 4.42 | 3.09 | 3.27
CCNc1cc(C(=O)N[C@@H](Cc2ccc(Cl)cc2)[C@H](O)CNC2CCCCC2)cc(N2CCCCS2(=O)=O)c1 | 0.89 | 1.36 | 1.39
COc1cc(CNc2ccc(N3CCCC3)cc2)cc(Cl)c1OC | -2.15 | -4.72 | 1.78
Cc1cc(NC(=O)Nc2ccc(C#N)cc2)c2ccccc2n1 | 1.79 | 4.35 | 0.95
CCNc1cc(C)nc(Nc2ccc(NC(=O)c3ccco3)cc2)n1 | 4.54 | 3.53 | -0.01
O=C(Nc1ccc(-c2nc3ccccc3[nH]2)cc1)c1ccc(S(=O)(=O)N2CCCCC2)cc1 | 3.08 | 4.17 | 0.68
COc1ccc(-n2ccnc2SCC(=O)Nc2cc(C(F)(F)F)ccc2Cl)c(OC)c1 | 12.8 | 11.2 | 7.95
C=C(C)COc1ccc(-c2n[nH]c(C(F)(F)F)c2-c2ccccc2OC)c(O)c1 | 8.67 | 6.88 | 6.48
CC(C)Cn1c(Sc2ccc(C#N)c([N+](=O)[O-])c2)nnc1-c1ccccc1 | 6.46 | 6.58 | 3.76
CC(Sc1nnc(-c2ccccc2Br)[nH]1)C(=O)Nc1ccc(F)cc1 (centres undefined) | 10.4 | 9.07 | 6.58
c1ccc(CNCc2ccc(-c3ccc(-c4nc5ccccc5[nH]4)cc3)cc2)cc1 | 20.4 | 12.9 | 10
O=C(/C=C/c1ccc(Cl)cc1)NCCCCCN1CCCC(C(=O)Nc2ccc(F)c(Cl)c2)C1 (centres undefined) | 2.06 | 1.34 | 2.38
O=C(CNc1ccc(Cl)c(S(=O)(=O)N2CCCC2)c1)Nc1ccc(Br)cc1F | -2.34 | 1.47 | 1.03
N#Cc1ccc(CN2CCC(Oc3ccc(NC(=O)c4cccs4)cc3)CC2)cc1 | -0.02 | 1.99 | 4.28

Compound | inhibition [1] [%] | inhibition [2] [%] | inhibition [3] [%]
O=C(NC1CCN(CCN2CCC(c3cn(CCO)c4ccccc34)CC2)CC1)c1ccc(-c2ccc(C(F)(F)F)cc2)cc1 | -1.51 | 3.18 | 0.94
CN(C)CCOc1cc(NC(=O)/C=C/c2cccc3ccccc23)ccc1I | 10.4 | 8.1 | 8.23
COc1cc2ncnc(Nc3ccc4nc(Cc5ccccc5)[nH]c4c3)c2cc1OC | 1.2 | 1.95 | 2.53
Oc1ccc(C=NNC(S)=Nc2cccc3ccccc23)c(O)c1 | 4.86 | 4.96 | 2.47
CS(=O)(=O)Cc1cccc(Nc2ncc(Cl)c(Nc3cccnc3C(N)=O)n2)c1 | 11.5 | 12.6 | 15.6
O=C(NCCCCN1CCC(O)(c2ccc3c(c2)OCO3)CC1)c1ccc(NC(=O)c2ccc(Cl)cc2)cc1 | -1.5 | 1.45 | -1.6
Cc1ccc(C2=NNC3(S2)C(=O)N(C)c2ccccc23)cc1 (centres undefined) | 5.66 | 8.24 | 9.09
O=C1CCCN1CCCNCc1ccc(-c2ccc(-c3nc4cc(F)ccc4[nH]3)cc2)cc1 | 11.9 | 13.3 | 12.3
CCN(CC)CCCNc1nccc(N2CCc3ncnc(Nc4ccc(OCc5cccc(F)c5)c(Cl)c4)c3C2)n1 | 7.17 | 9.1 | 7.87
CCCN(CCC)CCCOc1ccc(C(=O)c2c(-c3ccc(OCCCN(CCC)CCC)cc3)oc3ccc(Cl)cc23)cc1 | 70.8 | 49.3 | 31.1
CCCNC[C@@H](O)[C@H](Cc1ccccc1)NC(=O)c1cc(NCC)cc(N2CCCCS2(=O)=O)c1 | 1.97 | 2.32 | 2.85
CCOc1c(CNCCCNc2cc(O)c3ccccc3n2)cc(I)cc1OC | -0.3 | -1.22 | 1.41
Cc1[nH]c(C)c(-c2ccc(-c3ccccc3F)nc2)c(=O)c1Br | 2.19 | 4.24 | 1.41
NC1CCN(Cc2cccc(-c3csc(-c4nc5ccccc5[nH]4)c3)c2)C1 (centres undefined) | 2.21 | 1.55 | 4.6
O=C(NCCCCN1CCC(c2cccc3ccccc23)CC1)c1ccc(-c2ccc(C(F)(F)F)cn2)cc1 | 2.62 | 3.84 | 1.69
COC(=O)C1=C(C)NC2=C(C(=O)CC(c3ccc(OC)c(OC)c3)C2)C1c1cccc(O)c1 (centres undefined) | 3.8 | 3.84 | 3.82
CN1CCN(c2ccc(Nc3ncc([N+](=O)[O-])c(Nc4ccccc4O)n3)cc2)CC1 | 2.1 | 3.83 | 1.84
COc1cccc2c(N/N=C/c3ccccc3[N+](=O)[O-])cc(C)nc12 | 0.15 | 0.03 | 0.39
O=C(/C=C/c1ccc(Cl)c(Cl)c1)NCCCCCN1CCC(NC(=S)Nc2ccc(Cl)c(Cl)c2)CC1 | 4.99 | 5.09 | 3.5
